# Data reported in PubChem BioAssay (NCI).
# This is part of a sample that, as a whole, favours compounds with a hit. Of some 83,000 tested, about 20% had one in any assay.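 Note: values are percent growth. 100 is the growth of untreated cells, values between 100 and 0 indicate rising inhibition; between -100 and 0 indicates cell death.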 A number with no mark means an inactive call. Active and inactive are the calls of the source. How the source made its calls: active means growth percent below 10; inactive means the rest.
# Tests used:
# Test in all cases: NCI-60 one-dose screen, 48 h (100 = growth as untreated, 0 = no growth, -100 = all killed)
# Conditions in all cases: 10 µM unless noted
# SK-MEL-2 melanoma = test system: SK-MEL-2 melanoma
# EKVX NSCLC = test system: EKVX NSCLC
# SN12C renal = test system: SN12C renal
# UO-31 renal = test system: UO-31 renal
# TK-10 renal = test system: TK-10 renal
# ACHN renal = test system: ACHN renal
# CAKI-1 renal = test system: CAKI-1 renal
# A498 renal = test system: A498 renal
# CCRF-CEM leukemia = test system: CCRF-CEM leukemia
# MOLT-4 leukemia = test system: MOLT-4 leukemia
SMILES,growth (SK-MEL-2 melanoma),growth (EKVX NSCLC),growth (SN12C renal),growth (UO-31 renal),growth (TK-10 renal),growth (ACHN renal),growth (CAKI-1 renal),growth (A498 renal),growth (CCRF-CEM leukemia),growth (MOLT-4 leukemia)
COc1ccc(/C=C/c2c(C(=O)/C=C/c3ccc(F)cc3)c(C)nc3ccccc23)cc1,81.3%,63.1%,45.2%,45.6%,110%,49.2%,54.6%,77.2%,9.18% (active),5.98% (active)
O=c1[nH]c2ccccc2n1C1CCN(CCOc2ccccc2)CC1,83.3%,99.7%,97.3%,64.6%,98.7%,90.9%,98.8%,63.7%,74.3%,86.4%
COc1ccc(C(=O)Nn2c(NCC(=O)N3c4ccccc4Sc4ccccc43)nnc2-c2ccc(O)cc2)cc1,108%,108%,94.7%,98.1%,109%,103%,107%,90.2%,110%,110%
Cc1c(C(=O)N[C@@H](Cc2ccccc2)C(=O)C(=O)NCCc2ccccc2)[nH]c2ccccc2c1=O,111%,97.1%,83.4%,103%,118%,101%,95.9%,86.5%,104%,86.8%
O=C(Nc1ccc(Cl)cc1)Nc1ccc(Cl)c(C(F)(F)F)c1,3.63% (active),-3.9% (active),6.93% (active),18.5%,18.1%,0.165% (active),8.5% (active),-7.36% (active),-27.6% (active),-9.08% (active)
CN(c1ccccc1)c1ccc2c(c1)OCCC21CC1Nc1cnccc1C(=O)O (stereo unspecified),97.5%,93.1%,82.9%,87.4%,79.5%,66.7%,76.3%,59.7%,47.2%,45.8%
Cn1ccc2c(c1=O)C(=O)c1nccc3c1c-2nc1ccccc13,98.1%,86.9%,66.8%,46.2%,1.92% (active),21.3%,61%,87.6%,-12.8% (active),34.5%
NC(=S)N/N=C/Cc1ccccc1,106%,89.1%,102%,64.4%,107%,102%,116%,99.8%,69.9%,78.7%
COc1ccc(OC)c2c1[nH]c(=O)c1c3ncccc3cn21,65.6%,34.4%,13.3%,26.5%,38.6%,17.7%,-29.2% (active),31.5%,36.5%,17.7%
Fc1c[c-]c(-c2ccccn2)c(F)c1.[CH3-].[Pt+2].c1ccc(P(C[PH+](c2ccccc2)c2ccccc2)c2ccccc2)cc1,-39% (active),-12% (active),-32.2% (active),-98.2% (active),-30.5% (active),-100% (active),-73.8% (active),-79.3% (active),,0% (active)
N#CC1=C(c2ccc(Br)cc2)NC(SCC(=O)c2ccc(Br)cc2)NC1=O (stereo unspecified),98%,104%,109%,89.9%,118%,109%,97.1%,80.1%,,92%
Cc1cccc(NC(=O)N/C(N)=N/c2nc(C)c(C)s2)c1,43.7%,55.8%,57.6%,64.3%,96.3%,63.4%,30.6%,20%,53.5%,21.9%
COc1ccc(-c2cc(-c3cc(OC)c(OC)c(OC)c3)c(C#N)c(N3CCOCC3)n2)cc1O,68.2%,59.8%,60.1%,56.8%,73.3%,66.7%,51.5%,74.8%,42.8%,55.4%
CN(C)CCCn1c(=O)c2ccccc2c2ccccc21,83.7%,107%,50.6%,53.6%,79.3%,42.2%,79.8%,104%,49.9%,51.6%
CN(C)CCNc1nc2ccccc2c2c1c1c(n2Cc2ccccc2)-c2ccccc2C1=O,-74.6% (active),-87.8% (active),-89.1% (active),-77.8% (active),-80% (active),-98.4% (active),-80.1% (active),-96.4% (active),-60.6% (active),-84.3% (active)
COc1cc(/C=N/NC(=O)Cn2c(C(C)C)nc3ccccc32)ccc1O,105%,103%,94.7%,84.5%,106%,99.6%,91.8%,81.9%,94.5%,93.6%
O=C(CCCCCCSc1nc(-c2ccccc2)cc(-c2ccc(Cl)cc2)n1)NO,81.3%,44.5%,20.7%,-2.31% (active),21.1%,4.89% (active),-7.71% (active),24.2%,0.872% (active),1.04% (active)
COc1ccc(C2C(c3nn[nH]n3)=C(N)Oc3c2ccc2ccccc32)cc1 (stereo unspecified),61.5%,83.4%,64.9%,45.1%,43.8%,68.6%,34.3%,26.5%,75.3%,52.6%
Cc1ccc(NS(=O)(=O)c2ccc3c(c2)C2OCCC2C(c2ccc(C(=O)C(C)C)cc2)N3)cc1C (stereo unspecified),72.9%,24.7%,52.3%,25.7%,63.5%,32.3%,45.5%,40.1%,60.3%,31.1%
COc1cccc(-c2nc3sccn3c2-c2ccnc(NCCNS(=O)(=O)c3cccc(Cl)c3)c2)c1,51.8%,45.8%,36.3%,12.9%,59.7%,30.5%,25.9%,44.1%,24%,30.4%
COc1ccc2c(c1)[nH]c(=O)c1c3cccnc3cn21,68.9%,63.2%,13.4%,41%,61.8%,30.5%,-14.4% (active),-3.48% (active),23.1%,25.1%
O=C(CSc1nnc(-c2ccc(NC(=O)c3cccnc3)cc2)o1)Nc1cccc(Br)c1,96.5%,88.3%,51.1%,95.9%,121%,99.2%,82.6%,96.2%,72.2%,84.5%
COc1cc(N=Nc2cc(Cc3ccc(N(C)C)cc3)c(N)cc2N(C)C)c2ncccc2c1,29.4%,8.8% (active),31.2%,-12.6% (active),32.3%,-58.5% (active),13.5%,-8.31% (active),,-13.2% (active)
COc1cc(C2CC(c3ccc(Nc4ccnc5cc(Cl)ccc45)cc3)=NN2C=O)cc(OC)c1OC (stereo unspecified),97.4%,76.7%,86.7%,61.9%,92.8%,87.5%,86.7%,93.2%,58%,43.1%
CCN(CC)CCCNc1ccc(Nc2ccc(OC)cc2)cc1,108%,81.1%,92.3%,48%,88.2%,94.1%,84.5%,55.3%,,32.7%
